Results published in PubChem BioAssay AID743395 (Broad Institute, 2014).
In all, about 1,200 compounds went through this assay and about 480 (40%) were called active. The set was probably picked from earlier hits. The list is a sample of the results. Measured potencies and affinities stand elsewhere. A number with no mark means an inactive call. The rule behind the calls is not given here.

Experiment: viability loss in human hepatoma cells – cell-based, CellTiter-Glo luminescence, cherry-pick, set 2, cytotoxicity control, dose response (AID 743395);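 note: 0% = neutral control wells and -100% = positive control wells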
Settings: HepG2 viability, CellTiter-Glo ATP luminescence, 72 h; series mostly up to 26 µM; activity change, negative = cytotoxicity: at the top concentration

Row | SMILES | activity change, negative = cytotoxicity [%]
1 | N#Cc1ncn(C2OC(CO)C(O)C2O)c1N (stereo unspecified) | -7.3
2 | Cc1cc(Cl)cc(C)c1OCCn1ccnc1 | 3.36
3 | Cc1ccc(NC(=O)COC(=O)CCC2CCCC2)c(Br)c1 | -10.8
4 | COc1ccc2c3c([nH]c2c1)[C@@H](CO)N(S(=O)(=O)c1cn(C)cn1)CC31CCN(CC2CCCCC2)CC1 | -1.36
5 | CCCC(=O)Nc1ccc2c(c1)C(=O)N(C)C[C@@H](OC)[C@H](C)CN(C(=O)CN1CCOCC1)[C@H](C)CO2 | -4.55
6 | Cc1ccc(/C=N/NC(=O)C2COc3ccccc3O2)s1 (stereo unspecified) | -13.9
7 | NS(=O)(=O)c1ccc(Cl)c(S(N)(=O)=O)c1 | -3.33
8 | CCN(CC)c1ccc(/C=C(/C#N)c2nc3ccc(C)cc3[nH]2)c(OC(C)C)c1 | -32.9
9 | Cc1cc(C)c(C(=O)NC2CCCc3c2cnn3-c2cccc(C)c2C)o1 (stereo unspecified) | -9.1
10 | CCNC(=S)NNC(=O)CC(C)C | -4.94
11 | O=C(/C=C/c1ccco1)NC(=S)Nc1nc(-c2ccc3ccccc3c2)cs1 | -2.42
12 | CC(=O)NC(=S)Nc1ccc(NC(=S)NC(=O)/C=C/c2ccco2)cc1 | -3.21
13 | CN(C(=O)c1ccccc1C(=O)OCC(=O)Nc1ccc(S(N)(=O)=O)cc1)c1ccccc1 | -17.8
14 | CCCCc1nc(Cl)c(CO)n1Cc1ccc(-c2ccccc2-c2nn[nH]n2)cc1 | 6.61
15 | COCCSc1ccccc1C(=O)Nc1cc([N+](=O)[O-])ccc1OC | -19.6
16 | COc1cc(NC(=O)COC(=O)c2n[nH]c3ccccc23)c(C)cc1[N+](=O)[O-] | -11.9
17 | C=CCn1c(SCC(=O)N(C)C2CCS(=O)(=O)C2)nc2ccccc2c1=O (stereo unspecified) | -11.1
18 | COC(=O)c1cc2c(=O)c3ccccc3oc2nc1/C=C/N(C)C | 6.84
19 | O=C(Cc1ccccn1)NCC[C@@H]1CC[C@H](NC(=O)Nc2ccc(C(F)(F)F)cc2)[C@H](CO)O1 | 2.91
20 | CCOC(=O)C1=CN(Cc2ccco2)S(=O)(=O)NC1c1ccc(C(F)(F)F)cc1 (stereo unspecified) | -15
21 | Cc1cc(C(=O)CN2C(=O)C(=O)N(Cc3ccccc3)C2=O)c(C)n1Cc1ccccc1 | -8.93

Row | SMILES | activity change, negative = cytotoxicity [%]
22 | CC(C)[N+]1(C)[C@@H]2CC[C@@H]1CC(OC(=O)C(CO)c1ccccc1)C2 (stereo partly specified) | -13.9
23 | Cc1noc(C)c1NC(=O)N(C)C[C@H]1Oc2cc(C#CCC3CCCC3)ccc2S(=O)(=O)N([C@@H](C)CO)C[C@@H]1C | -21.9
24 | CCC1(C)Cc2ccccc2-c2nc[nH]c(=O)c21 (stereo unspecified) | -19.7
25 | O=S(=O)(c1ccc(OCc2ccc(Br)cc2)cc1)N1CCOCC1 | 2.21
26 | COc1cc(C(c2sc3nc(C)nn3c2O)N2CCN(c3ccccc3)CC2)cc(OC)c1OC (stereo unspecified) | 20.9
27 | Cn1nnnc1N=N/C(=N/Nc1ccccc1)c1ccccc1 | -12.8
28 | Cc1cccc(C(=O)NCC(=O)OCC(=O)N(C)CC(=O)Nc2ccccc2Cl)c1 | -8.28
29 | C[C@H]1CN([C@@H](C)CO)S(=O)(=O)c2ccc(/C=C/c3ccccc3)cc2O[C@H]1CN(C)Cc1ccccc1 | -32.4
30 | COc1ccccc1C#Cc1ccc2c(c1)O[C@H](CN(C)Cc1cccnc1)[C@H](C)CN([C@@H](C)CO)S2(=O)=O | -5.36
31 | C[C@@H]1CN([C@H](C)CO)S(=O)(=O)c2ccc(C#Cc3ccccc3F)cc2O[C@H]1CN(C)C(=O)Cc1cccnc1 | 21.9
32 | COc1ccccc1C#Cc1ccc2c(c1)O[C@@H](CN(C)Cc1cccnc1)[C@H](C)CN([C@@H](C)CO)S2(=O)=O | 5.01
33 | O=C(NC1CCCCC1)c1cc(C2CC2)nn1-c1ccccc1 | 2.5
34 | O=C(CNC1CCCCC1)NN=C(c1ccccc1)c1ccccc1 | -17.1
35 | CC(=O)Nc1ccc(S(=O)(=O)Nc2cccc(-c3nc4cc(C)ccc4o3)c2)cc1 | -22.7
36 | Clc1ccc(Nc2ccc3ccccc3n2)cc1 | -12.5
37 | CC(=O)Nc1cccc(NC(=O)CN2c3cccc4cccc(c34)S2(=O)=O)c1 | -14
38 | Cc1cc(Nc2ccc(Br)cc2)nc2ccccc12 | -20.8
39 | CC(=O)Nc1ccc(S(=O)(=O)N2c3ccccc3C(C)=CC2(C)C)cc1 | -29.7
40 | CCC1(C2=CCCCC2)C(=O)NC(=S)N=C1N (stereo unspecified) | -1.67
41 | COc1cccc(-c2ccc([C@H]3[C@@H](CO)N(C(=O)c4ccccn4)[C@H]3C#N)cc2)c1 | -1.97
42 | N#Cc1ccc(-c2ccc(C3[C@@H]4CN(C(=O)C5CCC5)C[C@H]3N4)cc2)cc1 (stereo partly specified) | -25.8

Row | SMILES | activity change, negative = cytotoxicity [%]
43 | N#Cc1ccc(-c2ccc3c(c2)[C@H]2[C@H](CCN2S(=O)(=O)c2ccccc2F)[C@@H](CO)N3)cc1 | -15.8
44 | CCCNC(=O)N1CC2(CN(S(=O)(=O)c3cccc(OC)c3)C2)c2c(n(C)c3cc(OC)ccc23)[C@H]1CO | -5.83
45 | Cc1cccc(S(=O)(=O)N2C[C@H]3[C@@H](c4ccccc42)[C@H](CO)N3CC2CCCC2)c1 | -7.41
46 | CCOC(=O)/C(=C/C=C1\Sc2cc(C)c(C)cc2N1CC)C(C)=O | -4.04
47 | COCC(C)n1c(SCC(=O)N2CC(=O)Nc3ccccc32)nc2ccccc2c1=O (stereo unspecified) | -14.5
48 | CCN(CC(=O)Nc1c(F)cccc1F)C(=O)C1CC1 | -0.756
49 | CN(c1ccc(OCCOc2ccccc2Cl)cc1)S(=O)(=O)c1ccccc1 | -26.7
50 | Cn1c(=O)c(NC2CCCCC2)c2c3c(cccc31)C(=O)c1ccccc1-2 | 5.22
51 | O=C1c2cccc3c(N4CCCCC4)ccc(c23)C(=O)N1c1cccc(O)c1 | -8.5
52 | Cc1cccc(C(=O)N(Cc2ccco2)c2c(N)n(Cc3ccccc3)c(=O)[nH]c2=O)c1 | -0.07
53 | O=C(COC(=O)/C=C/c1ccccc1Cl)NC(=O)NCc1ccccc1 | -17.1
54 | COc1ccccc1N(C)S(=O)(=O)c1ccc(C(=O)Nc2nccs2)cc1 | -9.42
55 | CC1CN(S(=O)(=O)c2ccc(C(=O)Nc3ccccc3F)cc2)CC(C)O1 (stereo unspecified) | -17.4
56 | c1ccc(-c2csc(NC3=NCCCCC3)n2)cc1 | -1.28
57 | CCn1c(SCC(=O)N/N=C/c2ccc(O)c(OC)c2)nc2ccccc21 | 0.421
58 | CCOc1cc(OCC)c(C(C)=O)cc1OCC | 4.37
59 | COc1cccc2c1C(=O)C=C(C)C2=O | -10.7
60 | Cc1ccc(NC(=O)c2ccc(Cl)c(S(=O)(=O)Nc3c(C)n(C)n(-c4ccccc4)c3=O)c2)cc1Cl | 0.196
61 | O=c1[nH]c(CN2CCN(c3ccc(O)cc3)CC2)nc2scc(-c3ccc(Cl)cc3)c12 | -28.1
